# Screening data (PubChem BioAssay)
# In the library only some 27% were active in any assay of this set; here they are far more common.
# Cav32 inh – blocks human Cav3.2 T-type calcium channel; O95180; Cav3.2-expressing cells, Fluo-4 calcium fluorescence FDSS; stronger effect = lower value; B-score at 10 µM; 100,000 tested, 4% active;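 active means single-dose well whose peak fluorescence ratio is a statistical outlier from its plate by either plate-standardised score or position-corrected B-score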
# CYP2C9 activ – activators of human CYP2C9 | activation factor at 5 µM | recombinant CYP2C9, luciferin-H conversion, luminescence; stronger effect = higher value; factor 1 = untreated enzyme, 0 = blocked | P11712 | 96,000 tested, 1.4% active;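 active means activation factor of 2 or more for CYP2C9 at a 5 µM dose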;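 further: 0 = sulfaphenazole-blocked wells and 1 = vehicle-only wells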
# Target sequence (P11712 whole entry, looked up): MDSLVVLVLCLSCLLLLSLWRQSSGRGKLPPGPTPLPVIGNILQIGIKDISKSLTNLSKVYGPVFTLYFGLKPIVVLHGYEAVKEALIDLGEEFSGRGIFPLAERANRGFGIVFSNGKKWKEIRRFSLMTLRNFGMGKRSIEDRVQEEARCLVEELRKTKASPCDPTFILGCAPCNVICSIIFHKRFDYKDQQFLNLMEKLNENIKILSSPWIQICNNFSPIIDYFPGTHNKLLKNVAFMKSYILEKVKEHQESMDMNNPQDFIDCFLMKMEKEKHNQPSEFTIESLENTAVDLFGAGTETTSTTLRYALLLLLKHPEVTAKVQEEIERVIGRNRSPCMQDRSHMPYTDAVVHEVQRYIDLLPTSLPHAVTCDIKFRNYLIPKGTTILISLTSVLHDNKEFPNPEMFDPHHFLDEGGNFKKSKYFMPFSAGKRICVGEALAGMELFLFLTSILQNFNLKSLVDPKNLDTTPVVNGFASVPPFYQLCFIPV
# CYP2C19 act – cytochrome P450 2C19 (human) activation. P33261. recombinant CYP2C19, luciferin-H EGE luminescence; stronger effect = higher value; 0 = fully inhibited enzyme, 1 = untreated enzyme. activation factor at 5 µM. 96,000 tested, under 10 active;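 active means activation factor of at least 2 at 5 µM in the primary screen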;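 further: 0 = wells with 2.5 mM tranylcypromine and 1 = vehicle-only wells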
# CYP2C19 inh – inhibitors of human CYP2C19. P33261. CYP2C19 Supersomes, luciferin-H EGE luminescence, 30 min. inhibition, % at 5 µM. 96,000 tested, 21% active;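 active means CYP2C19 inhibition above a set limit at 5 µM in the primary screen, cut at about 50% in these data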;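 further: plate controls were negative control wells for no effect and 2.5 mM tranylcypromine positive control for full effect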
# CYP2C9 inh – inhibitors of human CYP2C9 | 96,000 tested, 20% active | inhibition, % at 5 µM | P11712 | CYP2C9 Supersomes, luciferin-H conversion, luminescence;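 active means blocking of liver enzyme CYP2C9 beyond about 50% at 5 µM, limit read from the data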
# * marks the source's active call; other numbers are inactive results; . = no result shown.
SMILES,Cav32 inh,CYP2C9 activ,CYP2C19 act,CYP2C19 inh,CYP2C9 inh
Cc1nn(Cc2ccccc2)c(Cl)c1C(=O)OCc1nnc(-c2ccc(Cl)cc2)o1,-7.3*,0.4,0.6,40,62*
Cc1[nH]n(-c2ccccc2)c(=O)c1Sc1ccc(Cl)cc1,-1.3,0.1,0.5,52*,86*
CSc1nnc2n(C3CCCCC3)c(=O)c3c4c(sc3n12)CCCC4,.,0.7,0.8,24,32
O=C(c1cn(-c2ccccc2)nc1-c1ccncc1)N1CCCCC1,1,0.5,0.5,52*,48
CCOC(=O)Cc1csc(NC(=O)CCS(=O)(=O)Cc2ccccc2)n1,0.52,0.5,0.7,31,53*
COc1cccc(N(C(=O)CNC(=O)c2ccco2)C(C(=O)NC2CCCC2)c2ccncc2)c1 (stereo unspecified),1.1,0.8,0.4,57*,20
CC1CCc2nc(NCCO)nc(C(F)(F)F)c2C1 (stereo unspecified),0.038,1,1,2,0
Cc1ccc2c(c1)NC(=O)C(CC(=O)NCc1cccnc1)O2 (stereo unspecified),0.62,0.9,0.9,6,7
Cc1cccc(-n2ncc3c(NCc4ccccc4)ncnc32)c1,.,0.9,0.9,9,13
COc1ccc(C(=O)COC(=O)CN2CC(=O)Oc3ccccc32)cc1Br,0.6,0.5,0.6,38,46
CSc1nc2nc3c(cn2n1)C(=O)CC(c1ccccc1)C3 (stereo unspecified),-0.22,0.5,0.5,51*,50
Cc1ccc(N(CC(=O)O)S(C)(=O)=O)cc1Cl,1.5,0.9,1,1,6
O=C(Nc1ccc2c(c1)CCC2)c1cccc(S(=O)(=O)N2CCN(c3ccccc3)CC2)c1,-5.7*,0.3,0.5,51*,68*
O=C(NC1CCCCC1)C1CCCN1C(=O)NCc1ccccc1 (stereo unspecified),0.39,0.8,0.9,9,24
Cn1cc(S(=O)(=O)N2CCN(Cc3ccccc3)CC2)c(=O)n(C)c1=O,0.79,1.1,1,2,-8
CCOc1ccc(OCC)c(NC(=O)c2ccc(CNc3c(N4CCOCC4)c(=O)c3=O)cc2)c1,.,0.7,0.8,21,26
CCC(C)n1cnc2c(c1=O)c1nc3ccccc3nc1n2Cc1ccccc1OC (stereo unspecified),-0.18,0.3,0.8,22,69*
COc1cccc(CNS(=O)(=O)c2cc(Br)cc3c2N(C(C)=O)C(C)C3)c1 (stereo unspecified),0.4,2.1*,0.3,74*,-110
COC(=O)c1ccc(S(=O)(=O)N2CCCCCC2)cc1,0.11,0.7,0.6,44,26
C=CCc1ccccc1OCCCCN1CCCC1,0.15,1.1,0.9,6,-11
CCn1c(=O)c(NC(=O)c2ccccc2)c2n(c1=S)CCCCC2,1.5,0.5,0.7,32,54*
COc1ccc(S(=O)NC2CCCCC2)c(OC)c1C (stereo unspecified),0.4,1,0.7,26,2
CCOc1ncccc1C(=O)N1CCN(Cc2ccc3c(c2)OCO3)CC1,0.78,0.5,0.2,82*,55*
CCOc1cc(C)c(C(C)C)cc1S(=O)(=O)N1CCN(C)CC1,0.36,1.5,1.1,-11,-48
CCOC(=O)C[C@H]1c2cc(C(F)(F)F)ccc2S(=O)(=O)N1Cc1ccccc1,-0.24,.,.,.,.
SMILES,Cav32 inh,CYP2C9 activ,CYP2C19 act,CYP2C19 inh,CYP2C9 inh
CCOC(=O)c1cccc(NC(=O)c2c(N)n(C)c(=O)[nH]c2=O)c1,0.41,.,.,.,.
COc1ccccc1NC(=O)CN1CCN(c2ccccc2F)CC1,-0.9,0.3,0.1,88*,66*
O=C(C1CCC1)N1CCc2cc(S(=O)(=O)NCc3ccccn3)ccc21,0.89,0.4,0.9,14,58*
CCOCCn1c(CN2CCOCC2)nc2c1c(=O)[nH]c(=O)n2C,-0.12,.,.,.,.
Cc1cc(C)n(Cc2ccc(C(=O)O)cc2)n1,-2,1,0.9,11,4
CCCCCNC(=O)CN(c1ccc2c(c1)OCO2)S(C)(=O)=O,0.0047,0.9,0.5,46,10
O=C(NCc1ccncc1)c1ccc(Br)o1,0.55,0.7,0.9,14,28
CCOc1ccc(Nc2oc(-c3ccccc3Cl)nc2C#N)cc1,-1.7,0.2,0.8,21,76*
NC(=O)CC(NC(=O)Cc1ccc(Br)cc1)c1ccc(NCCc2ccc(F)cc2)c([N+](=O)[O-])c1 (stereo unspecified),0.49,.,.,.,.
CCn1c(SCC(=O)Nc2nc(C)c(C)s2)nnc1-c1ccco1,0.78,0.6,0.2,80*,42
CCCNC(=O)COC(=O)c1ccccc1OCc1ccc(Cl)cc1,-3.9,0.2,0.1,87*,78*
CCN(CC)C(=O)c1c(NC(=O)c2ccccc2)sc(C)c1C,0.22,0.8,0.3,73*,24
CC(C)CN1CCC(=O)N(CCSc2ccc(Br)cc2)CC1,-0.039,.,.,.,.
C/C(=N/NS(=O)(=O)c1ccc(Cl)cc1)c1cccc(NC(=O)c2ccc(Cl)cc2Cl)c1,.,0,0.3,75*,97*
Cc1ccc(C(=O)NNC(=S)Nc2cccc3ccccc23)s1,-0.2,0.3,0.6,38,65*
CCCCOP(=O)(c1ccc(N(C)C)cc1)C(O)c1ccncc1 (stereo unspecified),0.8,0.3,0.2,80*,74*
O=C(NCCCn1ccnc1)c1ccc(Cl)c(S(=O)(=O)N2CCOCC2)c1,0.15,0,0.6,36,97*
O=C(N[C@H](CO)[C@H](O)c1ccc([N+](=O)[O-])cc1)C(Cl)Cl,-1.9,.,.,.,.
C=CCNC(=O)c1onc(CSc2cccc(OC)c2)c1C(=O)NCC=C,0.071,.,.,.,.
COC(=O)C1CN(S(=O)(=O)c2ccccc2)CCN1S(=O)(=O)c1ccccc1 (stereo unspecified),0.011,0.3,0,98*,74*
CCOC(=O)N1CCN(CC(O)COCCC23CC4CC(CC(C4)C2)C3)CC1 (stereo unspecified),-1.8,1,0.8,22,4
CC1(C)CC(=O)C2=C(C1)NC(=O)CC2C(=O)NCc1ccc(F)cc1 (stereo unspecified),0.64,1.1,0.9,5,-9
CCOc1ccc(C(=O)NC(=S)Nc2ccccc2N2CCC(C)CC2)cc1[N+](=O)[O-],0.06,0.3,0.7,27,72*
COCCNS(=O)(=O)c1ccc(SC)cc1,-2.7,1.2,0.7,35,-16
O=C1NC[C@H](Cc2ccccc2)N(CC2CCCCC2)C1=O,0.48,.,.,.,.
CCc1nc2sc3c(c2c(=O)n1NC(=O)CCl)CCCC3,0.47,0.2,0.8,20,76*
CC(C)(O)C#CC#CCN1CCOCC1,-0.012,0.9,1.1,-6,10
